Bioassay records: PubChem BioAssay, Sanford-Burnham Center for Chemical Genomics
An excerpt weighted towards active compounds, which were near 3% of everything screened.
SENP8 block-1 – inhibitors of human SENP8 protease; Q96LD8; recombinant SENP8, Nedd8 substrate fluorescence; inhibition, % at 20 µM; 360,000 tested, 0.64% active; in the data active = inhibition mostly above about 40%, no sharp cut-off; inactive = mostly below about 27%
Target sequence (Q96LD8 whole entry, looked up): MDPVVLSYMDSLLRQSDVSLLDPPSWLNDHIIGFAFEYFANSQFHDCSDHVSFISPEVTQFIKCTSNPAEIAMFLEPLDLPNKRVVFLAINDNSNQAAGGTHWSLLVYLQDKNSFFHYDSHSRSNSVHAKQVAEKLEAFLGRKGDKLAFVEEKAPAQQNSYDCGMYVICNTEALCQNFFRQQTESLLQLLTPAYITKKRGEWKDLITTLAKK
SENP6 block – inhibitors of human SENP6 protease; AID 2599; Recombinant SENP6 catalytic domain, aminoluciferin luminescence; 330,000 tested, 1.8% active; Q9GZR1; inhibition, % at 10 µM;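 active = inhibition above about 50% at the single tested dose, limit read from the data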
SENP7 inh – SENP7 protease inhibition; 330,000 tested, 1.5% active; recombinant SENP7, Z-RLRGG-aminoluciferin luminescence, 40 min; Q9BQF6; inhibition, % at 5 µM;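 active = inhibition above about 50% at the single test dose, limit read from the data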
Target sequence (Q9BQF6 706-1050 limits assumed): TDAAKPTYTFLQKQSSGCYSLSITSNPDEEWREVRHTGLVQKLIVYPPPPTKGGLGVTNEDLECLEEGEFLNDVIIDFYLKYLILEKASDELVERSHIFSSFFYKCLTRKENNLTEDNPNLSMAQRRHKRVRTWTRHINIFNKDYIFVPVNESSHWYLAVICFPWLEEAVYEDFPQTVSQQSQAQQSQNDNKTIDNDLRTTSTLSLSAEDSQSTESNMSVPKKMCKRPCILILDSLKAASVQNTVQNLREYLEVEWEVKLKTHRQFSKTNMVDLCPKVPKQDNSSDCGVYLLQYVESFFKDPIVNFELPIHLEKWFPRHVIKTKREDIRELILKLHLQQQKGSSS
PPC-1+TRAIL kill – compounds killing PPC-1 cancer cells with TRAIL present (potentiator screen, no TRAIL-free arm); PPC-1 cells + TRAIL, ATPLite viability luminescence; cell killing (% activity), % at 4 µM or 5 µM; 220,000 tested, 0.41% active; AID 1443;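 active = cell killing above 50% in the first pass at 4 µM, then a duplicate retest at 5 µM averaging 50% or more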
SENP8 block-2 – inhibitors of human SENP8 protease; inhibition, % at 10 µM; AID 2540; Q96LD8; purified SENP8, Z-RLRGG-aminoluciferin cleavage, luminescence; 330,000 tested, 1.2% active; in the data active = inhibition above about 50%
C8 TRAIL sens – sensitizes caspase-8 expressing cells to TRAIL. NB7+C8 cells + TRAIL, ATPlite viability luminescence. AID 624354. 360,000 tested, 1% active. inhibition (viability loss, TRAIL sensitization), % at 10 µM;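 active = compounds causing at least 50% loss of cell viability in the single-dose screen, relative to plate controls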
SENP8 confirm – human SENP8 inhibition, confirmed; 6,200 tested, 40% active; AID 488912; inhibition, % at 12.5 µM; Recombinant SENP8, Z-RLRGG-aminoluciferin luminescence, 60 min; shares compounds with SENP7 inh;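 active = mean inhibition across replicates above about 50%, limit read from the data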
SENP6 confirm – confirmation of human SENP6 protease inhibitors. AID 488915. shares compounds with SENP7 inh. recombinant SENP6, Z-RLRGG-aminoluciferin luminescence. 6,200 tested, 58% active. inhibition, % at 12.5 µM
SENP7 confirm – human SENP7 inhibition, confirmed | shares compounds with SENP7 inh | recombinant SENP7, Z-RLRGG-aminoluciferin luminescence, 40 min | inhibition, % at 12.5 µM | 6,200 tested, 69% active | AID 488917
Casp3 SENP sel – inhibits human caspase-3 in SENP selectivity test | shares compounds with SENP7 inh | purified caspase-3, Z-DEVD-aminoluciferin luminescence, 60 min | inhibition, % at 12.5 µM | 6,200 tested, 60% active | AID 488918;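 active = mean inhibition above about 50%, limit read from the data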
SENP luc ctr – luminescence interference (SENP counter-screen) | inhibition, % at 12.5 µM | shares compounds with SENP7 inh | 6,200 tested, 39% active | Pre-incubated SENP8/Z-RLRGG-aminoluciferin, luciferase luminescence interference;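 active = mean inhibition above about 50% when retested at one dose, limit read from the data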
Large screens that a line does not name were inactive (follow-up assays come after a bar, where shown).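 The calls were made as follows, unless noted: active = mean inhibition above about 50% in the one-dose retest (limit read from the data); inactive = the rest.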

Cc1ccc(O)c(-c2cc3ccccc3[nH]2)c1	SENP6 block 71, SENP7 inh 53 | SENP8 confirm 62 | SENP6 confirm 62 | SENP7 confirm 83 | Casp3 SENP sel inactive | SENP luc ctr 71
Nc1ccc2oc(-c3cccc(Br)c3)nc2c1	SENP6 block 89.9, SENP7 inh 89.5, SENP8 block-2 81.9 | SENP8 confirm 57.5 | SENP6 confirm 81.5 | SENP7 confirm 97.6 | Casp3 SENP sel 73.7 | SENP luc ctr inactive
CN(C(=O)c1cccc(NC(=O)Cc2ccc(NC(=O)C3CCCN(C(=O)C4CC4)C3)cc2)c1)C1CCCC1 (stereo not given)	none (no result: SENP6 block, SENP7 inh, PPC-1+TRAIL kill, SENP8 block-2)
CC(C)C[C@H]1CN(CCCC[C@@H]2CNC(=O)C(=O)N2Cc2ccccc2)C(=O)C(=O)N1CCC1CCCCC1	none (no result: SENP6 block, SENP7 inh, PPC-1+TRAIL kill, SENP8 block-2)
Cc1ccc2c(c1)-n1c(nc3ccc(C)cc3c1=O)C(Cc1ccccc1)NC2=O (stereo not given)	none (no result: SENP8 block-1, PPC-1+TRAIL kill, C8 TRAIL sens)
NC(=O)c1ccccc1N/C=C/C(=O)c1ccccc1	SENP6 block 94, SENP7 inh 91, SENP8 block-2 88, C8 TRAIL sens 57 | SENP8 confirm 87 | SENP6 confirm 95 | SENP7 confirm 102 | Casp3 SENP sel 96 | SENP luc ctr 81
COc1ccc(-c2cc3ccccc3[nH]2)cc1	SENP6 block 53, SENP7 inh 61 | SENP8 confirm inactive | SENP6 confirm inactive | SENP7 confirm 66 | Casp3 SENP sel inactive | SENP luc ctr inactive
O=C(/C=C/Nc1ccc(F)cc1)c1ccc(Oc2ncccn2)cc1	none
c1csc(-c2ccc(N3CCOCC3)nn2)c1	SENP6 block 54, SENP7 inh 67, C8 TRAIL sens 60 (no result: PPC-1+TRAIL kill) | SENP8 confirm 57 | SENP6 confirm 56 | SENP7 confirm 86 | Casp3 SENP sel 88 | SENP luc ctr 63
COc1ncccc1-c1nnn(-c2ccccc2)n1	SENP6 block 84, SENP7 inh 87, SENP8 block-2 81 | SENP8 confirm 85 | SENP6 confirm 88 | SENP7 confirm 98 | Casp3 SENP sel 91 | SENP luc ctr 84
Nc1c(N=Nc2ccccc2F)c(=O)[nH]n1-c1ccccc1	SENP6 block 80, SENP7 inh 77, SENP8 block-2 55 | SENP8 confirm inactive | SENP6 confirm inactive | SENP7 confirm 53 | Casp3 SENP sel inactive | SENP luc ctr inactive
COCC(=O)Nc1nc2ccc(C)cc2s1	SENP6 block 68, SENP7 inh 58 | SENP8 confirm 67 | SENP6 confirm 62 | SENP7 confirm 88 | Casp3 SENP sel 82 | SENP luc ctr 64
O=C(Nc1cc(Cl)cc(Cl)c1)c1cccc(OC(F)F)c1	SENP6 block 54 | SENP8 confirm inactive | SENP6 confirm inactive | SENP7 confirm 69 | Casp3 SENP sel inactive | SENP luc ctr inactive
COc1ccc(Cl)cc1Nc1nc(-c2sc(NC(=O)c3ccccc3)nc2C)cs1	none (no result: SENP8 block-1, C8 TRAIL sens)
COc1cc([N+](=O)[O-])cc(/C=N/NC(=O)c2cncc(Br)c2)c1O	SENP6 block 89, SENP7 inh 67, SENP8 block-2 64 | SENP8 confirm 81 | SENP6 confirm 76 | SENP7 confirm 96 | Casp3 SENP sel 84 | SENP luc ctr 52
CCC(=O)N1CCc2cc(S(=O)(=O)CCC(=O)Nc3ccc(OC)c(OC)c3)ccc21	none
O=C(CCCC1=NS(=O)(=O)c2ccccc2N1)N1CCN(c2ccc([N+](=O)[O-])cc2)CC1	none (no result: PPC-1+TRAIL kill)
O=C(Nc1ccc(C(=O)O)cc1)Nc1ccc([N+](=O)[O-])cc1	none (no result: PPC-1+TRAIL kill)
COc1ccc(CNC(=O)COC(=O)c2ccco2)cc1	none
N/C(=N\OC(=O)c1ccc(Cl)cc1)c1[nH]ncc1Br	SENP6 block 100, SENP7 inh 100, SENP8 block-2 96 | SENP8 confirm 98 | SENP6 confirm 98 | SENP7 confirm 101 | Casp3 SENP sel 98 | SENP luc ctr 98
CCCCn1c(NC(C)=O)c(C#N)c2nc3ccccc3nc21	SENP6 block 97, SENP7 inh 66 | SENP8 confirm inactive | SENP6 confirm inactive | SENP7 confirm inactive | Casp3 SENP sel inactive | SENP luc ctr inactive
N#Cc1ccccc1CSc1ccc(-c2nc3ccccc3[nH]2)cn1	SENP6 block 64 | SENP8 confirm 67 | SENP6 confirm 63 | SENP7 confirm 80 | Casp3 SENP sel inactive | SENP luc ctr 53
NC(=O)[C@@H]1CCCN1Cc1nc(-c2cccs2)no1	none
O=c1c2c(nc3cc(-c4ccc(Br)cc4)[nH]n13)CCCC2	none (no result: PPC-1+TRAIL kill)
COc1ccc(C(C(=O)NC2CCCC2)n2c(C3CCN(C(C)=O)CC3)nc3ccccc32)cc1 (stereo not given)	none (no result: SENP6 block, SENP7 inh, PPC-1+TRAIL kill, SENP8 block-2)
COc1cc(C(C#N)N2N=C(c3ccccc3)CC2c2ccccc2)ccc1O (stereo not given)	SENP6 block 66, SENP7 inh 78 | SENP8 confirm inactive | SENP6 confirm inactive | SENP7 confirm inactive | Casp3 SENP sel inactive | SENP luc ctr inactive
CC(=O)C1=C(C)N(Cc2ccccc2)C(=O)N[C@H]1c1ccco1	none
c1ccc(CCNc2nc(-c3ccccn3)cs2)cc1	SENP6 block 52 | SENP8 confirm inactive | SENP6 confirm inactive | SENP7 confirm inactive | Casp3 SENP sel inactive | SENP luc ctr inactive
O=C(Nc1ccccn1)c1ccc2c(c1)OCO2	SENP7 inh 73.1, SENP8 block-2 52.3 | SENP8 confirm inactive | SENP6 confirm 66.2 | SENP7 confirm 92.1 | Casp3 SENP sel 90.4 | SENP luc ctr 70.5
O=[N+]([O-])c1cccc(CSc2nc3ccccc3[nH]2)c1	none
CNC(=O)c1ccc(-c2sc3nc(N4CCOCC4)c4c(c3c2N)CC(C)(C)OC4)o1	none
Fc1ccc(-c2nnc(-c3ccc(F)cc3)o2)cc1	SENP6 block 52, SENP7 inh 60 (no result: PPC-1+TRAIL kill) | SENP8 confirm inactive | SENP6 confirm inactive | SENP7 confirm inactive | Casp3 SENP sel inactive | SENP luc ctr inactive
CCOc1ccc(C(C)=O)cc1COC(=O)CNC(=O)C12CC3CC(CC(C3)C1)C2	none (no result: PPC-1+TRAIL kill)
CN(c1ccc(C(=O)Nc2ccc3c(c2)OCCO3)cc1)S(C)(=O)=O	SENP6 block 57 | SENP8 confirm 59 | SENP6 confirm 57 | SENP7 confirm 85 | Casp3 SENP sel 82 | SENP luc ctr 65
Cc1cccc(NC(=O)c2ccc3c(c2)OCCO3)n1	SENP6 block 78.4, SENP7 inh 82.8, SENP8 block-2 59.1 (no result: PPC-1+TRAIL kill) | SENP8 confirm inactive | SENP6 confirm 74.7 | SENP7 confirm 91.8 | Casp3 SENP sel 89.2 | SENP luc ctr 76.3
